This is one part of a sample in which hits are shown more often than they occur.
TTR transcr act: TTR transcription activators in neuroblastoma reporter cells, primary screen, cell-based, luminescence, SH-SY5Y, TTR promoter Gaussia luciferase; 100% = recombinant luciferase protein wells; activation, % at 16.7 µM; hit rate 1.3% among 92,000;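 active means activation above the mean of all tested compounds plus 3 SD, cut at about 9.5% in these data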;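 further: cells exposed to compounds for one day before reading; 0% = median of all test compound wells on the plate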
An asterisk follows results filed as active.

SMILES	TTR transcr act
COc1cccc(C2CC(=O)Nc3cc(OC)c(OC)c(OC)c32)c1OC (centres undefined)	15.6*
COC(=O)c1ccc(CSc2nc3ccccc3s2)o1	-1.2
C[C@H](CO)N1C[C@H](C)[C@H](CN(C)C(=O)CC2CC2)Oc2cc(Br)ccc2S1(=O)=O	0.1
CC(=O)c1cccc(NC(=O)C(C)OC(=O)CCc2nc3ccccc3c(=O)[nH]2)c1 (centres undefined)	-1.2
O=C(c1cccs1)C1CCN(c2ncnc3sccc23)CC1	-3.8
Cc1ccc(S(=O)(=O)N(C)C[C@@H]2Oc3ccc(NS(=O)(=O)c4ccccc4)cc3CC(=O)N([C@@H](C)CO)C[C@H]2C)cc1	-3.4
Cc1nc(NCC2CCCO2)c2oc3ccccc3c2n1 (centres undefined)	0.4
Cc1ccc(NC(=O)C(=O)NNC(=O)c2ccccc2C)cc1Cl	11*
Cc1cc(C)nc(NCc2ccc(Cl)cc2)n1	-0.8
COC(=O)C(CC(C)C)NC(=O)/C=C/c1ccccc1Cl (centres undefined)	-1.8
S=C(c1nc2ccccc2[nH]1)N1CCOCC1	10.0*
Cc1nc2ccccc2n1-c1ccccc1	-0.1
Cc1c(NC(=S)Nc2cccc(Cl)c2)c(=O)n(-c2ccccc2)n1C	0.8
CN(C(=O)COC(=O)CCC(=O)c1ccc(F)cc1)C1CCCCC1	0.1
Cc1ccc(C)c(S(=O)(=O)N2CCC3(CC2)OCCO3)c1	-1.3
Cc1cccc([C@@H]2[C@@H]3C(=O)N(Cc4ccccc4)C(=O)[C@@H]3[C@]3(Cc4ccccc4)C(=O)N(c4cccc(Cl)c4)C(=O)N23)c1	-1.5
CCS(=O)(=O)N1Cc2ccccc2CC1C(=O)Nc1ncc(C)s1 (centres undefined)	1.8
CC(=O)Nc1cccc(-c2ccnc3c2CC(C(=O)Nc2cccnc2)O3)c1 (centres undefined)	5.2
Cn1c(O)c(N=NC(=N)N)c2ccccc21	17.3*
COCOCCn1cc(CN2CCS(=O)(=O)N(Cc3ccc(-c4ccc(Cl)c(Cl)c4)cc3)C(C)C2=O)nn1 (centres undefined)	-3.5
CCC(c1nnc(SCC(=O)Nc2nnc(-c3ccccc3)o2)n1Cc1ccccc1)N(C)C (centres undefined)	28.3*
CC(C)n1c(O)c(N=NC(=O)CNC(=O)CCc2ccccc2)c2ccccc21	2.1
Cc1cc(NC(=O)Cn2cnc3sccc3c2=O)no1	1.0
CCN=C1SC(C(=O)Nc2cccc(C)c2)CC(=O)N1CC (centres undefined)	2.9
C[C@@H]1CN([C@H](C)CO)C(=O)CCCn2cc(nn2)CO[C@H]1CN(C)C(=O)Nc1ccc2c(c1)OCCO2	-0.3
SMILES	TTR transcr act
CN(Cc1ccccc1)C(=O)OCc1cn(Cc2cccc(Cl)c2)nn1	-2.4
CC(C)C[C@H](NC(=O)OC(C)(C)C)C(=O)N[C@@H](CO)[C@H](O)[C@@H]1C[C@@H]1C(=O)N1CCCC1	10*
CC(=O)NC1CC2CCCC(C1)N2C(=O)Nc1cccc(Cl)c1 (centres undefined)	2.9
COC(=O)c1ccc(NC(=O)c2cccnc2)cc1	-0.3
CNC[C@H]1Oc2ccc(NC(=O)Cc3cn(C)c4ccccc34)cc2CC(=O)N([C@@H](C)CO)C[C@H]1C	14.9*
c1ccc(-c2ccc(-c3ccccn3)s2)nc1	-1.3
O=C(CCl)Nc1ccccc1C(=O)Nc1ccc2c(c1)OCO2	1.9
COc1ccc(S(=O)(=O)N(C)C[C@H]2Oc3ccc(NC(=O)C4CC4)cc3C(=O)N([C@H](C)CO)C[C@@H]2C)cc1	11.7*
O=C(CCN1N=C(c2ccccc2)CCC1=O)NCCCN1CCOCC1	2.2
Cn1c(N)c(C(=O)CCl)c(=O)n(Cc2ccccc2)c1=O	12.4*
CN(C)[C@H]1CCN(c2ccc3c(c2)OCCCN(C2CC2)S3(=O)=O)C1	0.3
CCCn1nc(NS(=O)(=O)c2cccc3nonc23)c2cc3ccccc3nc21	-1.6
C[C@H]1CN([C@@H](C)CO)C(=O)Cc2cc(NS(C)(=O)=O)ccc2O[C@@H]1CN(C)Cc1ccc(Cl)c(Cl)c1	13.3*
CCOC(=O)CNC(=S)N(Cc1ccco1)Cc1ccccc1Cl	0.5
O=C(Nc1ccc(F)cc1)OCc1cn(Cc2ccc(Cl)cc2)nn1	1.1
CC[C@@H](C)[C@H](NC(=O)OCc1ccccc1)c1nnc([C@@H](NC(=O)OCc2ccccc2)[C@@H](C)CC)o1	11*
Cc1cc(Cn2nc(-c3ccccc3)cc2C(=O)NCC2CC2)on1	1.3
Nn1c(SCC(=O)NCc2ccc3c(c2)OCO3)nnc1C(F)(F)F	-1.6
CC(C)(C)C(=O)Nc1cc2nn(-c3ccccc3)nc2cc1Cl	-1.1
Cc1ccnc(NC(=S)N2CCC(Nc3cccc(C(F)(F)F)c3)CC2)c1	4.6
Cc1cc(C(=O)N2CCOCC2)n(-c2ccccc2)n1	0.3
CC(NC(=O)/C(=C/c1ccc2c(c1)OCO2)NC(=O)c1cccc([N+](=O)[O-])c1)C(=O)O (centres undefined)	-0.7
CN(C(=O)COC(=O)c1c[nH]c(=O)[nH]c1=O)C1CCCCC1	23.1*
Cc1ccc(NC(=O)N2CCCC2C(=O)NCc2ccc3c(c2)OCO3)cc1 (centres undefined)	0.0
COC(=O)[C@H](C)NC(=O)[C@@H]1CC=C[C@@H]2CCN(CCc3ccccc3)C(=O)[C@@H]21	-2.0
SMILES	TTR transcr act
CN(C)S(=O)(=O)c1cccc(NC(=O)COC(=O)c2c[nH]c(=O)[nH]c2=O)c1	0.0
COc1ccc(CN2CCC[C@]3(N[C@H](c4ccc(OC)cc4)[C@@H]4C(=O)N(C)C(=O)[C@@H]43)C2=O)cc1	-0.3
C[C@H]1[C@@H](OC(=O)NCc2ccc(Cl)cc2)CC[C@@]23CCCN2C(=O)CCC[C@@H]13	-1.2
CC1O[C@@H](O[C@H](C)CC[C@@H](C)O)C(O)C[C@H]1O (some centres undefined)	1.8
Cc1cc(C)cc([C@H]2C[C@]34CN(Cc5ccccc5)S(=O)(=O)[C@H]3C[C@H]2O4)c1	-1.5
OC1Cc2ccccc2C1Nc1cccc(C(F)(F)F)c1 (centres undefined)	1.2
CCOc1ccc(NC(=O)C2CCCN(C(=O)NCc3ccccc3)C2)cc1 (centres undefined)	11.4*
CC1(c2ccccc2)NC(=O)N(CC(=O)Nc2ccc3c(c2)OCO3)C1=O (centres undefined)	-1.0
CC(=O)Oc1ccccc1C(=O)C=Cc1cccc([N+](=O)[O-])c1	-6.1
Cc1ccc(S(=O)(=O)N2[C@@H](c3cccc(Cl)c3)C(C(=O)O)=CC[C@H]2c2ccc(C(C)C)cc2)cc1	8.5
CC1(C)CC(=O)C=C(c2ccc(COC(=O)c3cccc(C(F)(F)F)c3)cc2)C1=O	-0.8
C[C@H](NC(=O)[C@H]1N2C(=O)c3ccccc3C2SC1(C)C)C(=O)N1CCC[C@H]1C(=O)O (some centres undefined)	58*
CN(C(=O)COC(=O)c1cc[n+]([O-])cc1)c1ccccc1	-1.6
Cc1ccc(C)c(S(=O)(=O)Nc2nc(C)c(C(=O)Nc3ccccc3)s2)c1	1.4
C#CCOCCOCCOCCNc1nc(N2CCN(C(=O)[C@H]([C@@H](C)O)n3cc(CCCCN)nn3)CC2)nc(N2CCN(C(=O)[C@H]([C@@H](C)CC)n3cc(CCCN=C(N)N)nn3)CC2)n1	7.3
O=C(CSc1ncnc2nc[nH]c12)c1ccc2ccccc2c1	-4.0
COCc1cccc(-c2csc(C(NC(C)=O)c3ccc(F)c(F)c3)n2)c1 (centres undefined)	4.9
COc1ccc(CC(=O)N2CCN=C2SC)cc1OC	1.4

Compound activity (PubChem)
